Test results as given in PubChem BioAssay (NCI).
Compounds without any hit were thinned out: in the full panel of roughly 83,000, 20% have a hit.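 Testing used 96-well plates and a 48-hour single-concentration exposure. Example: -40 means 40% of the starting cells died.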 Calls of active or inactive are those of the source. The calls were made as follows: active = growth percent below 10; inactive = the rest.

tested on: HL-60(TB) leukemia; assay: NCI-60 one-dose screen, 48 h (100 = growth as untreated, 0 = no growth, -100 = all killed); conditions: 10 µM unless noted

Row | Structure (SMILES) | growth
1 | c1ccc(-c2cn3ccnc3c(-c3ccc4c(c3)ncn4C3CCCCC3)n2)cc1 | 80.7% (inactive)
2 | NC(N)=Nc1cc2ccccc2c2ccccc12 | 46.4% (inactive)
3 | O=S(=O)(NCCNc1cc(-c2cn(-c3ccccc3)nc2-c2ccccc2)ccn1)c1cccc2ccccc12 | 36.4% (inactive)
4 | CC1SC(N)=NC1=O (stereo not given) | 104% (inactive)
5 | C=C1C(=O)O[C@H]2[C@H]1CC/C(CNS(=O)(=O)c1ccc3ccccc3c1)=C\CC[C@@]1(C)O[C@@H]21 | -48.4% (active)
6 | COc1cc(Nc2ncccc2NC(=O)c2cn(Cc3cccc(Oc4ccccc4)c3)nn2)cc(OC)c1 | 64.6% (inactive)
7 | OC(c1ccccc1)c1ccccn1 (stereo not given) | 99.9% (inactive)
8 | O=C(COc1ccc(/C=C2\CSc3ccccc3C2=O)cc1)c1ccc(Cl)cc1 | 80% (inactive)
9 | O=[N+]([O-])c1cccc(-c2nc3sccn3c2-c2ccnc(NCCCNS(=O)(=O)c3ccc(Cl)cc3)n2)c1 | 26.1% (inactive)
10 | Cc1ccc(OCCOCCOCCOCCOCCOc2ccc(C)n(O)c2=S)c(=S)n1O | -16.5% (active)
11 | CCOC(=O)c1c(O)c2cc(-c3ccccc3)nc(OCC)c2c(=O)n1C | 156% (inactive)
12 | COc1ccc(C2=NN(C(=O)COc3ccc(Cl)cc3)C(O)(c3cc(F)c(Cl)cc3Cl)C2)cc1 (stereo not given) | 95% (inactive)
13 | CCOC(=O)Cc1cc(Br)c(OCc2ccccc2)c(Br)c1 | 71.7% (inactive)
14 | Cc1ccc2nc(-c3cc4c([nH]c5ccccc54)c(-c4ccc(F)c(F)c4)n3)[nH]c2c1 | 48.5% (inactive)
15 | COc1ccc(C2CC(c3ccc(OC)cc3O)=NN2c2ccc(S(N)(=O)=O)cc2)cc1 (stereo not given) | -23.2% (active)
16 | COC(=O)/C=C1/SC(=NCc2ccccc2)N(CCc2c[nH]c3ccccc23)C1=O | 79.8% (inactive)
17 | COc1cc(OC)c(C(=O)/C=C/c2ccc(C#N)cc2)c(OC)c1 | -7.85% (active)
18 | N#Cc1nn(-c2cc(=O)[nH]c3ccc(Br)cc23)c(N)c1C#N | -11.2% (active)
19 | CC1(c2ccccc2)CO1 (stereo not given) | 105% (inactive)
20 | C=CC[P+](c1ccccc1)(c1ccccc1)c1ccccc1 | 4.03% (active)

Row | Structure (SMILES) | growth
21 | O=C(O)C(=Cc1c2ccccc2cc2ccccc12)C(=O)O | 110% (inactive)
22 | Cc1ccc(Cc2cnc(NC(=O)/C=C/c3cccc(C)c3)s2)cc1 | -15.4% (active)
23 | COc1ccc(CCn2cncc2-c2c[nH]c3ccccc23)cc1 | 93.5% (inactive)
24 | COc1ccc(-c2csc3c2-n2cccc2C3=O)cc1O | -18.3% (active)
25 | Cc1ccc(S(=O)(=O)NC(CCC(=O)Nc2ccccc2)C(=O)Nc2ccccc2)cc1 (stereo not given) | -2.4% (active)
26 | CCN(CC)c1cc(/C=C/c2ccc(OC)c(OC)c2)nc2cc(F)c(F)cc12 | 112% (inactive)
27 | COc1cc(CNC(=O)c2ccsc2Nc2ccnc(C(F)(F)F)c2)ccc1O | 102% (inactive)
28 | COc1ccc(-c2nc3ccc(-c4nc5ccc(N6CCN(c7ccncc7)CC6)cc5[nH]4)cc3[nH]2)cc1OC | 35.3% (inactive)
29 | COc1cccc(/C=C2\C=C(c3ccccc3)N(Cc3ccccc3)C2=O)c1 | 90.7% (inactive)
30 | CCOC(=O)c1c2c(n3ccc(NC(=O)OC(C)(C)C)cc13)C(=O)c1ncccc1C2=O | -34.2% (active)
31 | COC1C/C(=N\O)C2OC(c3ccccc3)OCC2O1 (stereo not given) | 101% (inactive)
32 | COc1ccc(OC)c(/C=C/c2nc(=S)n(-c3ccc(Cl)cc3)[nH]2)c1 | 4.33% (active)
33 | CCN1C(=O)C(C)C=C(C)C=C1C (stereo not given) | 94.4% (inactive)
34 | CN1CCN(CCCOc2ccc3nc(Nc4cc(Cl)cc(Cl)c4)ccc3c2)CC1 | -39.2% (active)
35 | NC(=O)c1ccc[n+](Cc2ccc(Cl)cc2Cl)c1 | 73.1% (inactive)
36 | Clc1ccc2nc3nc4ccc[nH]c4cc3c2c1 | 88.2% (inactive)
37 | CC(=O)N1N=C(c2ccc(Nc3nc(Nc4ccccc4)nc(Nc4ccccc4)n3)cc2)CC1c1ccccc1 (stereo not given) | 79.3% (inactive)
38 | O=C(Nc1ccc(F)c(Cl)c1)c1n[nH]c(=O)c2ccccc12 | 86.2% (inactive)
39 | Cn1c(=O)c2[nH]c(SC/C(=N/O)c3ccc(Br)cc3)nc2n(C)c1=O | 99.5% (inactive)
40 | Nc1nc(Nc2ccccc2SSc2ccccc2Nc2nc(N)nc(-c3cccs3)n2)nc(-c2ccsc2)n1 | -7.94% (active)
